# Experimental data: PubChem BioAssay AID504339 (National Center for Advancing Translational Sciences (NCATS), 2011)
# About 17,000 (4.4%) of roughly 390,000 compounds were called active. A call without a number means that no potency is given here. Another 8% or so got no clear call; they are omitted. Calls follow the shape of the dose curve; as a rule, active = well fitted inhibition curve with a large enough effect; inconclusive = small, poorly fitted or top-dose-only effect; inactive = no such curve, though single readings can be large or run the other way. For the sample, actives were picked, then their nearest neighbours and some compounds at random.
# Biological target: Lysine-specific demethylase 4A (Homo sapiens) (UniProt O75164)
# Sequence (O75164 whole entry, looked up, the tested form may be a part): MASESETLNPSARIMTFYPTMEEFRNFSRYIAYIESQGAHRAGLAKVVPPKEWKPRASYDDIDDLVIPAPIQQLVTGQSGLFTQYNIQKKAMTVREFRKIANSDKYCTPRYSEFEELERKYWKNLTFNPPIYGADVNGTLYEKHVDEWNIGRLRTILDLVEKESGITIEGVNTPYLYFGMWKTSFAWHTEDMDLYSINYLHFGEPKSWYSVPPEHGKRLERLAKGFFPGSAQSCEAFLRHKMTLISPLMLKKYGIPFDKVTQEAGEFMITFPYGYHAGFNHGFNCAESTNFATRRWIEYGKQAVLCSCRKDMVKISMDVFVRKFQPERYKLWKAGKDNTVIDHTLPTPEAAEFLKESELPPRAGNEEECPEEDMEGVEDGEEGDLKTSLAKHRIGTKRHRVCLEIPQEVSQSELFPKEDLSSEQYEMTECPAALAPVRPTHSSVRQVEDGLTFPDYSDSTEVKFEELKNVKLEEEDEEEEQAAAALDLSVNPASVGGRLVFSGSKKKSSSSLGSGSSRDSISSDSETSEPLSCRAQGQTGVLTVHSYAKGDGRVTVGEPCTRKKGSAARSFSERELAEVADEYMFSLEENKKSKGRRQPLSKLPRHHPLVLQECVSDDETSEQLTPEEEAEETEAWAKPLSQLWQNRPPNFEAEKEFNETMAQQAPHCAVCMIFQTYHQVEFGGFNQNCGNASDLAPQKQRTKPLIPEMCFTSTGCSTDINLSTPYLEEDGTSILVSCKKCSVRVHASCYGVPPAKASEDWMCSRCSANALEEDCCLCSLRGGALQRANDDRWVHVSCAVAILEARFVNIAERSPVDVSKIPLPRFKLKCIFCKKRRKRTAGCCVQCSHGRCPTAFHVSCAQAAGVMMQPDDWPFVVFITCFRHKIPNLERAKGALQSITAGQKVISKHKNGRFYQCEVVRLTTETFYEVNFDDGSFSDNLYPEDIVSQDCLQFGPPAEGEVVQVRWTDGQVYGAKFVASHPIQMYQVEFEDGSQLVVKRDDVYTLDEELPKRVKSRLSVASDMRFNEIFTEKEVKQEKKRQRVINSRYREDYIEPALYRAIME
# Assay: qHTS Assay for Inhibitors of JMJD2A-Tudor Domain; also: nearly all actives have a fitted effect of over 50% in size
# Conditions: AlphaScreen JMJD2A-Tudor / H3K4me3 peptide binding; series mostly up to 114 µM
# Potency is read from the fitted curve at half-maximal effect.
row,Structure (SMILES),Potency
1,Cc1ccc(CCNC(=O)Cn2c(-c3cccs3)cc3cc(F)ccc32)cc1,inactive
2,Oc1c(C(c2ccccn2)N2CCOCC2)ccc2cccnc12 (stereo not given),17.8 µM (active)
3,CC(=O)Nc1cccc(NC(=O)CSc2nccn2Cc2ccc3c(c2)OCO3)c1,inactive
4,CCCSc1ncc(Cl)c(C(=O)Nc2sc3c(c2C(=O)NCCOC)CCCC3)n1,inactive
5,Clc1ccccc1CSc1nncn2c1cc1occc12,inactive
6,CCOc1ccc(-n2c(C)nc3c(cnn3-c3ccc(C)cc3)c2=O)cc1,inactive
7,Cc1ccc(C(=O)N2c3ncnn3C3(CCCCC3)[C@@H]3CCCC[C@@H]32)cc1,inactive
8,Cc1ccccc1NC(=O)Cn1c(=O)n(CCCCC(=O)NCc2ccccc2Cl)c(=O)c2ccccc21,inactive
9,CCCCCCSc1ccc([C@@H]2[C@@H]3C(=O)N(CC)C(=O)[C@@H]3[C@]3(C(=O)OC)CCCCN23)cc1OC,56.2 µM (active)
10,O=C(CNS(=O)(=O)c1cccs1)N1CCN(c2ccccc2Cl)CC1,inactive
11,O=c1nc(NO)ccn1C1CCCO1 (stereo not given),8.91 µM (active)
12,CCCCCn1c(=O)[nH]c2cc(C(=O)NCCN(C)CCCC)ccc2c1=O,inactive
13,O=C(Cn1cc(C(F)(F)F)ccc1=O)N/N=C/c1ccc(Cl)cc1Cl,inactive
14,Cc1ccnc(-n2sc3ccccc3c2=O)n1,6.31 µM (active)
15,CN(C)c1ccc(C(=S)N2CCN(C(=S)Nc3ccc(Cl)cc3)CC2)cc1,28.2 µM (active)
16,O=C(NCCc1ccc(Cl)cc1)c1ccc2c(c1)N(Cc1ccc(F)cc1)C(=O)CS2,inactive
17,COc1ccc(CNC(=O)CS(=O)Cc2nc(-c3cccc(C)c3)oc2C)cc1 (stereo not given),inactive
18,Cc1ccc(OCCSc2nc3ccc(NC(=O)COc4ccc(C)cc4)cc3s2)cc1,inactive
19,CC(C)n1c(=S)[nH]c2cc(C(F)(F)F)ccc21,inactive
20,Cc1cc(C(F)(F)F)nc(SCC(=O)Nc2nccs2)n1,inactive
21,Cc1ccccc1Nc1c(-c2ccccc2)nc2ncccn12,inactive
22,COc1cccc(-n2ccn(CC(=O)NCc3ccc(C)cc3)c(=O)c2=O)c1,inactive

row,Structure (SMILES),Potency
1,O=C(Nc1ccc(F)cc1F)N1CCCN(CCOc2ccccc2)CC1,inactive
2,COc1cc(C=NNC(=O)c2cccnc2)ccc1OC(=O)c1ccccc1F,inactive
3,O=C(Cn1c(=O)n(Cc2ccccc2)c(=O)c2sc3ccccc3c21)Nc1ccccc1F,inactive
4,CSc1nc(-c2ccc(F)cc2)nc2c1Cc1c(CO)cnc(C)c1O2,inactive
5,CN(CC(=O)Nc1ccc(N2CCOCC2)cc1)CC(=O)Nc1ccccc1[N+](=O)[O-],inactive
6,Cc1nc(NC(=O)CN(C)S(=O)(=O)c2ccc(Cl)cc2)sc1C,inactive
7,CCCCN(CC)CCCNC(=O)Cn1ncc2c([nH]c3ccc(C)cc32)c1=O,inactive
8,CCN(CC)S(=O)(=O)c1ccc2c(c1)N(CC(=O)NCc1ccccc1)C(=O)CS2,inactive
9,Cc1ccc(C(C)C)cc1OCCN1CCCC1,79.4 µM (active)
10,CC(=O)Nc1ccc(N2C(=O)CC(Sc3nccc(C)n3)C2=O)cc1 (stereo not given),inactive
11,O=C(NC1CCN(Cc2ccccc2)CC1)c1ccc(Cn2c(=O)c3ccccc3n(Cc3cccc(F)c3)c2=O)cc1,inactive
12,COc1cc(C(=O)CCc2ccc3c(c2)OCO3)cc(OC)c1OC,inactive
13,COc1ccccc1CNC(=O)c1ccc(-n2c(C)cc3c2CCCC3)cc1,inactive
14,CCOC(=O)N1CCN(C(c2cccnc2)c2ccc3cccnc3c2O)CC1 (stereo not given),17.8 µM (active)
15,Cc1ccc(Cl)cc1N(C)C(=O)Cn1nc(Cc2cccnc2)c2ccccc2c1=O,inactive
16,CCOC(=O)c1c(NC(=O)/C=C/c2ccc(OC)cc2)sc2c1CCC(C)C2 (stereo not given),inactive
17,CC1CCCN(c2cc3c(cc2F)c(=O)c(S(=O)(=O)c2cccc(Cl)c2)cn3Cc2ccccc2)C1 (stereo not given),inactive
18,CC(C)n1c(-c2ccncc2)n[nH]c1=S,22.4 µM (active)
19,CC(=O)Nc1ccc(NC(=O)C2CCCN(S(=O)(=O)c3ccc4c(c3)CCCC(=O)N4)C2)cc1 (stereo not given),inactive
20,COc1ccc(OC)c(CNC(=O)Cn2nc(C)c3c(C)n(-c4ccccc4)nc3c2=O)c1,inactive
21,CCc1ccccc1N(C)C(=O)C1CCCN(c2ncnc3onc(-c4ccc(F)cc4)c23)C1 (stereo not given),inactive
22,COc1ccc(N2CCN(C(=O)CSc3nc4cc(OC)c(OC)cc4cc3C#N)CC2)cc1,56.2 µM (active)

row,Structure (SMILES),Potency
1,Cc1[nH]c2ccc(C(=O)N3CCN(C)CC3)cc2c1C,50.1 µM (active)
2,CCc1ccc(NC(=O)c2cc(S(=O)(=O)N3CCCC(C)C3)cn2C)cc1 (stereo not given),inactive
3,Cc1cc(C(=O)O)ccc1[N+](=O)[O-],inactive
4,Cc1cc(/C=C2/SC(=O)N(CC(=O)N3CCCC3)C2=O)c(C)n1C,inactive
5,O=C1CC(c2nnc(Cc3ccc(Cl)cc3)o2)CN1c1ccccc1 (stereo not given),inactive
6,CCOc1cc(C(=O)NCCc2csc3nc(-c4ccc(C)cc4)nn23)cc(OCC)c1OCC,inactive
7,COc1ccc(-c2nn(CC(=O)Nc3ccccc3F)c3c2cnc2ccc(F)cc23)cc1,inactive
8,COCCCNC(=O)C1CC(=O)N(CCc2ccccc2)C1 (stereo not given),inactive
9,COc1ccc(CCNc2ncnc3onc(-c4ccc(Cl)cc4)c23)c(OC)c1,inactive
10,Cc1oc(-c2ccccc2F)nc1CN1CCC(C(=O)NCCc2ccc(Cl)cc2)CC1,inactive
11,COc1ccccc1-c1nnc(-c2ccc(F)cc2)o1,inactive
12,O=C(NCCCN1CCOCC1)c1cc(-c2ccccc2F)no1,inactive
13,CN1C(=O)/C(=C/c2ccco2)SC1=Nc1cccc(C(=O)O)c1,79.4 µM (active)
14,CCOC(=O)C1CCN(c2c(Nc3cc(C)cc(C)c3)c(=O)c2=O)CC1,inactive
15,CCN1/C(=C\c2ccc3ccccc3[n+]2CC)Sc2cc(C)ccc21,20 µM (active)
16,Cc1ccc2sc(N(Cc3cccnc3)C(=O)C3COc4ccccc4O3)nc2c1C (stereo not given),inactive
17,Cc1c(NC(=O)c2cc(=O)c3ccccc3o2)c(=O)n(-c2ccccc2)n1C,inactive
18,CCOc1ccccc1NC(=O)Cn1c2ncccc2c(=O)n1-c1ccc(C)c(C)c1,inactive
19,CCc1ccc(S(=O)(=O)N/N=C\c2ccc([N+](=O)[O-])o2)cc1,50.1 µM (active)
20,CCc1ccc2c(c1)C1(NN=C(c3ccccc3)S1)C(=O)N2 (stereo not given),56.2 µM (active)
21,COc1ccc(Cl)cc1NC(=O)CCC(=O)c1ccc(C)cc1,inactive
